Assay outcomes as filed in PubChem.
This is a sample that favours compounds with a hit; in the whole collection about 1.6% have one here.
HTR5A ag – HTR5A agonists in luminescence cell assay, primary screen, counter-screen for OPRM1-OPRD1 heterodimer agonist project, full-deck HTS; activation, % at 9.3 µM; 5-hydroxytryptamine receptor 5A (Homo sapiens), P47898; 340,000 tested, 0.61% active; AID 504692, 2011; cell-based; in the data active = activation mostly above about 9.5%, no sharp cut-off; inactive = mostly below about 7.6%;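 note: 0% = cells with vehicle only and 100% = reference agonist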
MOR-DOR inv ag – inverse agonists of MOR-DOR heterodimerization, primary screen, cell-based, luminescence; Mu-type opioid receptor (Homo sapiens) + Delta-type opioid receptor (Homo sapiens), …; cell-based MOR-DOR heterodimer luminescence, inverse agonism; inhibition, % at 9.3 µM; 340,000 tested, 0.21% active; in the data active = inhibition above about 22%, passing the limit was not always enough;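 note: 0% = cells with DMSO and 100% = wells without cells with DMSO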
OPRM1-OPRD1 ag – agonists of OPRM1-OPRD1 heterodimerization, primary screen, cell-based, luminescence. cells. activation, % at 9.3 µM. 340,000 tested, 0.3% active. Mu-type opioid receptor (Homo sapiens) + Delta-type opioid receptor (Homo sapiens), …. AID 504326, 2011;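 note: 0% = vehicle-treated cells and 100% = reference agonist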
HTR5A inv ag – HTR5A inverse agonists in luminescence cell assay, primary screen, counter-screen for OPRM1-OPRD1 heterodimer inverse agonist project, full-deck HTS; HTR5A cell line, inverse agonism; inhibition, % at 9.3 µM; 340,000 tested, 0.083% active; AID 504634, 2011; in the data active = inhibition mostly above about 23%, no sharp cut-off; inactive = mostly below about 18%;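 note: 0% = cells with DMSO and 100% = no-cell wells with DMSO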
m5-HT2A agonist – mouse Htr2a agonists via beta-arrestin recruitment, primary screen, cell-based, luminescence; 5-hydroxytryptamine receptor 2A (Mus musculus), P35363; CHO-K1 mHTR2A beta-arrestin complementation; percent of 30 µM serotonin response; activation, % at 7.6 µM; 360,000 tested, 0.66% active;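 active = activation above a run cutoff, the mean activation of all tested compounds plus 3 SD, cut at about 14% in these data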;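 note: 0% = plate median of compound wells and 100% = 30 µM serotonin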
Target sequence (P35363 whole entry, looked up): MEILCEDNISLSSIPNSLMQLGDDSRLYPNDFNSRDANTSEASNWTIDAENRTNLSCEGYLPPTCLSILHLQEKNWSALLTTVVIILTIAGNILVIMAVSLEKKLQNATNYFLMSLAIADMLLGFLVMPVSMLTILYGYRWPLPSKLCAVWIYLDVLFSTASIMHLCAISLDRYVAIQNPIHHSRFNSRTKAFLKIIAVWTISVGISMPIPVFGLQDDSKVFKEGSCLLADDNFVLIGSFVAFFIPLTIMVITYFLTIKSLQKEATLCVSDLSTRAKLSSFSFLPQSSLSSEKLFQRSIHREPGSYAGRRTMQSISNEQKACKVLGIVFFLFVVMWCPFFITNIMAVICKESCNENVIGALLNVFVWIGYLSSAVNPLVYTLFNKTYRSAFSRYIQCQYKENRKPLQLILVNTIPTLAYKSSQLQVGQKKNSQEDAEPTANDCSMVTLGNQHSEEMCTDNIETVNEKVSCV
MOR-DOR ag conf – agonists of MOR-DOR heterodimerization, confirmation, cell-based, luminescence; shares compounds with OPRM1-OPRD1 ag; cells, luminescence complementation; 830 tested, 45% active; activation, % at 9.3 µM;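 note: 0% = vehicle-treated cells and 100% = reference agonist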
HTR5A ag ctr2 – HTR5A agonists in cells, counter-screen for OPRM1-OPRD1 heterodimer agonist project, cell-based, luminescence; 830 tested, 8% active; shares compounds with OPRM1-OPRD1 ag; HTR5A agonist counterscreen; activation, % at 9.3 µM; in the data active = activation above about 17%;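 note: 0% = vehicle-treated cells and 100% = reference agonist response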
Numbers without * were called inactive; i = inactive; . = not tested or not shown. Cut-off read from the data, not from the text of the source, unless noted: active = activation above about 18%; inactive = the rest.

SMILES	HTR5A ag	MOR-DOR inv ag	OPRM1-OPRD1 ag	HTR5A inv ag	m5-HT2A agonist	MOR-DOR ag conf	HTR5A ag ctr2
COc1ccc(-c2nn(-c3ccccc3C)cc2CNC(C)c2cn(C)nc2C)cc1F (stereo not drawn)	0	i	163*	20	7	23*	16
COc1ccc(C(CNc2nc(-c3cccnc3)nc3ccccc23)N(C)C)cc1 (stereo not drawn)	0	i	160*	1	-6	3	-5
Cc1[nH]c2ccccc2c1C1=CC(=O)C=CC1=O	2	-17	3	-8	-11	.	.
Cc1cc(N2CCN(c3ccc([N+](=O)[O-])c4cccnc34)CC2)c2ccccc2n1	2	-216	36*	-5	-3	52*	10
C[C@H](CO)N1C[C@H](C)[C@@H](CN(C)C(=O)CN2CCOCC2)Oc2cc(Br)ccc2S1(=O)=O	.	.	.	.	-4	.	.
COc1ccc(NC(=O)N(C)C[C@H]2OCc3cnnn3CCCC(=O)N([C@@H](C)CO)C[C@H]2C)cc1	.	.	.	.	-1	.	.
CC(C)(C)C1CCc2sc(C(=O)NNC(=O)CCl)cc2C1 (stereo not drawn)	57*	-197	38*	-163	0	.	.
CCn1cc(CNCc2cn(-c3ccccc3C)nc2-c2ccc(OC)c(F)c2)cn1	-4	i	243*	10	-3	309*	1
Cc1ccc(S(=O)(=O)N(C)C[C@@H]2OCc3cnnn3CCCC(=O)N([C@H](C)CO)C[C@H]2C)cc1	.	.	.	.	6	.	.
COC(=O)CSc1nnc(-c2sc3cc(OC)ccc3c2Cl)n1C	-3	-85	19*	-10	-8	1	3
COc1ccc2cc(C)c(SCC(=O)Nc3cc(C)on3)nc2c1	0	-110	18*	-1	0	10	4
C#CC1(NC(=S)Nc2cccc(OC)c2)CCCCC1	.	.	.	.	5	.	.
Cc1ccc(-c2csc(/C(C#N)=C(\O)CCl)n2)cc1	6	-90	20*	-15	1	17	10
CC(=O)Nc1ccc(CN2C(=O)C(Cc3ccccc3)ON=C2c2ncccc2C)cc1 (stereo not drawn)	.	.	.	.	0	.	.
CCOC(=O)c1c(NC(=O)CN2CCN(S(=O)(=O)c3cc(Cl)ccc3Cl)CC2)sc(C(=O)N(C)C)c1C	-1	-96	18*	4	-11	12	-1
COc1ccc(S(=O)(=O)N(CC(=O)Nc2cccnc2)c2ccccc2OC)cc1	6	-328	64*	11	-5	6	10
Cc1ccc2nc(/C(C#N)=C\c3ccc(N4CCOCC4)o3)[nH]c2c1	3	-15	3	-7	0	.	.
Cc1ccc(C)c(-n2cc(CNCCCn3cccn3)c(-c3ccccc3)n2)c1	-8	i	243*	5	-8	218*	-1
COCCCNC(=S)NNC(=O)Cn1nc(C)c(Br)c1C	0	16	-3	0	0	.	.
O=C(NC1=C(Nc2ccc(Cl)cc2)C(=O)c2ccccc2C1=O)c1ccccc1	6	-41	8	11	1	.	.
CCc1nc2c(OCC(=O)c3ccc(Cl)cc3Cl)cccn2c1N(C)C(=O)COc1ccccc1	.	.	.	.	-10	.	.
CCOc1ccc(NC(=O)CN(C)C(=O)/C=C/c2ccc(S(=O)(=O)N3CCCCCC3)cc2)cc1OCC	-2	7	-1	4	10	.	.
O=C1N[C@@H](Cc2ccccc2)COC(=O)[C@@H](Cc2ccc(F)cc2)CC/C=C/C[C@H]1CC(=O)N(CCO)Cc1ccccc1	3	-6	1	10	-5	.	.
Cn1cnc(S(=O)(=O)N2CCCCC2c2cc(C(=O)NCc3ccc(Cl)c(Cl)c3)no2)c1 (stereo not drawn)	.	.	.	.	1	.	.
CCOC(=O)C1(CCOc2ccccc2)CCN(Cc2cccc3c2OCO3)CC1	-3	-93	18*	8	-8	14	6
SMILES	HTR5A ag	MOR-DOR inv ag	OPRM1-OPRD1 ag	HTR5A inv ag	m5-HT2A agonist	MOR-DOR ag conf	HTR5A ag ctr2
CCn1c(/C=C/c2c(C)[nH]c3ccccc23)nc2ccccc2c1=O	-2	-146	27*	-1	2	1	-1
Cc1cccc(CCN2C(Nc3ccccc3)=NC[C@@H]2CC(C)C)c1	9	-173	38*	9	3	0	-2
CCCCn1c(NC(=O)C2CCCCC2)nc2ccccc21	-1	-4	1	3	3	.	.
CCc1ccc2nc(N(CCCN(C)C)C(=O)c3ccc(S(=O)(=O)N4CCc5ccccc5C4)cc3)sc2c1	5	-168	29*	-17	0	36*	5
O=C(C(=O)N1CCN(c2ccccc2F)CC1)c1ccccc1	.	.	.	.	-3	.	.
O=C(NC1CCCc2ccccc21)C1CCCN(S(=O)(=O)c2cnc[nH]2)C1 (stereo not drawn)	-2	22	-4	5	11	.	.
CCOC(=O)C1(CC2CCCCO2)CCN(Cc2cc3ccccc3[nH]2)CC1 (stereo not drawn)	4	i	307*	-9	-8	2	-1
CC(C)NC(=O)N[C@H]1C=C[C@H](CC(=O)NCc2ccc(Oc3ccccc3)cc2)O[C@@H]1CO	.	.	.	.	7	.	.
CS(=O)(=O)Nc1ccc2c(c1)[C@H]1C[C@H](CC(=O)NCc3ccccc3)O[C@H](CO)[C@H]1O2	.	.	.	.	3	.	.
Cc1ccc2nc(SC(C(=O)Nc3ccc(F)cc3)c3ccccc3)[nH]c2c1 (stereo not drawn)	6	-119	24*	-4	-5	454*	-2
Cc1ccc(NC(=O)CSc2nc(N)c3cc4c(nc3n2)CCCC4)cc1	2	-156	29*	-22	3	28*	1
Cc1cccn2cc(-c3ccc(NC(=O)Cc4ccccc4)cc3)nc12	17*	-213	39*	-73	4	6	11
COc1ccc(Oc2ccc(C(F)(F)F)cc2N)cc1	-1	-90	18*	-16	3	8	0
COc1cccc(CN2CCNC(=O)C2CC(=O)O)c1OC (stereo not drawn)	8	2	0	-24	14*	.	.
Cc1ccc(C(=O)N2c3ccccc3N=C(c3ccccc3)C2C(=O)NC(C)C)cc1 (stereo not drawn)	.	.	.	.	-5	.	.
CCCC(=O)N1CCC1(C)C(=O)NS(=O)(=O)c1cccs1 (stereo not drawn)	.	.	.	.	0	.	.
